This note sets out measurements from the OligoGym collection.
Also: reference of the scale not given here.

The target of one assay is TIMM44. Description: pooled miR-30 sensor sort-seq; sequence = guide strand. The note with it: shRNA.
TTCGTCATACTTCATCTTCATC came in with a sensor-assay potency score (higher = more potent) of -1.59.

In turn, TTCTCTTCCGGAGTCGCTGGGG gave a sensor-assay potency score (higher = more potent) of -0.531.

Sequence TAAGTAGCTTCATAGCACCAGT yielded a sensor-assay potency score (higher = more potent) of -0.441.

Take TTCCGTAGCACCTCGCTCGTCC: the sensor-assay potency score (higher = more potent) came out at 1.18.

In turn, TTGACATTATCTAGCAAGCCGG showed a sensor-assay potency score (higher = more potent) of -1.12.

The next assay concerns the target TIMM50. The description is as above. The note with it: shRNA.
TGAAATATCCTTTACATGGTGT yielded a sensor-assay potency score (higher = more potent) of 0.0469.

As for TTTGCTTCTGACTAGTCTCCTG, the sensor-assay potency score (higher = more potent) was -0.00854.

Turning to TTCTGCTTGTTGGACTTGGAGA, the sensor-assay potency score (higher = more potent) was -1.03.

Turning to TTGAAATATTTGTATGTCCGGC, the sensor-assay potency score (higher = more potent) was -0.0672.

In turn, TATCAATGAGTGGAAACGCAGT came in with a sensor-assay potency score (higher = more potent) of -1.04.

Regarding TGATCATCTGTCTATAATCTTT, the sensor-assay potency score (higher = more potent) is -1.49.

In turn, TGTCCATCCATGTATCTTGTGG had a sensor-assay potency score (higher = more potent) of -0.521.

For TTGCTTCTGACTAGTCTCCTGG, the sensor-assay potency score (higher = more potent) was -0.18.

For TACATGGTGTCCATCCATGTAT, the sensor-assay potency score (higher = more potent) is -1.

Consider ATTCAGACATGAAATATCCTTT, for which the sensor-assay potency score (higher = more potent) was 0.389.

TAGACGACGCTCACAGTCCCAC had a sensor-assay potency score (higher = more potent) of -0.936.

The next assay addresses TJP3. The assay is described as above. The note with it: shRNA.
As for TTGAGCTCCTGGTACCAGGTGT, the sensor-assay potency score (higher = more potent) was determined as 0.444.

Take ATCGTCTTCATCCGAGTCCTGG: the sensor-assay potency score (higher = more potent) was -0.452.

Sequence TACCACGTCAGATACAACCATG yielded a sensor-assay potency score (higher = more potent) of -1.34.

The sequence TTCTGGAATCTACTGAACTTTC came in with a sensor-assay potency score (higher = more potent) of -1.4.

In the case of TACAACCATGGATCCACCGGGC, the sensor-assay potency score (higher = more potent) was -0.563.

TTCATCTGCACGTCCTGCCGTG returned a sensor-assay potency score (higher = more potent) of -0.0273.

TCGTAGTCGCTGTTAACGCGGC displayed a sensor-assay potency score (higher = more potent) of -0.824.

TTGACGCCAAACTCTTCGCTGT gave a sensor-assay potency score (higher = more potent) of -0.592.

In turn, ATAGGTTCGCATGCTGTCCTGT displayed a sensor-assay potency score (higher = more potent) of -0.0267.

TTCAGTGACAGGTTCTGGCTAG registered a sensor-assay potency score (higher = more potent) of 0.155.

Take TCTAGTTTGATGATCTTGGAGG: the sensor-assay potency score (higher = more potent) was -0.916.

TAGAATGAGATCTCCTTCCTGC registered a sensor-assay potency score (higher = more potent) of 0.597.

A further assay has as its target TKT. The description is as above. The note with it: shRNA.
For TTGCTCTTCAGGACCACCTTGG, the sensor-assay potency score (higher = more potent) is -0.197.

For the sequence TTGATGTGGGGACTGACCGAAA, the sensor-assay potency score (higher = more potent) is -0.805.

The sequence TTTCTTTCTTCAGCAGTTCGGC had a sensor-assay potency score (higher = more potent) of -0.762.

Sequence TTGTCGAAGTATTTGCCGGTGT registered a sensor-assay potency score (higher = more potent) of -0.129.

For TTGTCCAGCTTATAGATGCTGG, the sensor-assay potency score (higher = more potent) is -1.07.

TTGTCCCCAACTTTGTAGCTGG: the sensor-assay potency score (higher = more potent) was -0.755.

TTGAAGATCTCCGAGAAGGTGG displayed a sensor-assay potency score (higher = more potent) of 0.421.

The sequence TAGATGATGGCATTTTCTGGGC registered a sensor-assay potency score (higher = more potent) of -0.904.

Take TCCTTTTTGAAGATCTCCGAGA: the sensor-assay potency score (higher = more potent) was -0.964.

For the sequence TTCTGGTAGATGTCCATCTGGT, the sensor-assay potency score (higher = more potent) was -0.51.

As to TAAAAGACAGTTGATGTGGGGA, the sensor-assay potency score (higher = more potent) was 0.52.

Consider TTTTTGCTCTGGATCTGGCTGT, for which the sensor-assay potency score (higher = more potent) turned out to be 0.312.
